Measured values published in PubChem BioAssay.
Values without a mark were called inactive.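 The calls were made as follows: active = GFP response above 150% of the DMSO level; inconclusive = fewer than 70 events counted for a yeast strain; inactive = the rest.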

Test: yeast AGP1-GFP fluorescence change, single-dose – cell-based, flow cytometry, S. cerevisiae, cherry picks, confirmation (AID 2273);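 also: median GFP channel fluorescence over the whole cell population gate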
Settings: S. cerevisiae AGP1-GFP strain, 3 h, at 10 µM

## CCN(CC)c1ccc2cc(-c3nc(-c4ccc(OC)cc4)cs3)c(=O)oc2c1
  GFP response, % of DMSO: 108%
